In the supplement of paper PMC7866885, “A novel bicyclic 2,4-diaminopyrimidine inhibitor of Streptococcus suis dihydrofolate reductase” (PeerJ, 2021) one finds percent growth data, which are given here for 15 compounds.

Structures are written as SMILES. ± gives the standard deviation.

The subject of one assay is Streptococcus suis HE06. The assay is described as follows: percent growth relative to DMSO control; higher = less growth inhibition. As to conditions: 10 µM; incubation time 18 h. On the procedure: (§1)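 CLSI broth microdilution: 5x10^4 CFU of Streptococcus suis (strain P1/7 or HE06) incubated with 10 µM Pathogen Box compound in cation-adjusted Mueller Hinton broth, 37 °C, 5% CO2, 18 h. Growth read as OD600 and expressed as percent of the DMSO-treated control (100%); mean ± SD of three independent experiments.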

Another assay relates to Streptococcus suis P1/7. The description is as above. As to conditions: 10 µM; incubation time 18 h. The procedure:
as §1

For the compound `COc1ccc(S(=O)(=O)Nc2ccc(CN3CCN(C(=O)c4cccc(C#N)c4)CC3)cc2)cc1`, the percent growth with Streptococcus suis HE06 worked out at 103 ± 16%; in the assay with Streptococcus suis P1/7, 118 ± 47%.

Consider `CC(C)(C)C1CCC(CC2=C(O)C(=O)c3ccccc3C2=O)CC1` (stereo not given), for which the values for the percent growth with Streptococcus suis HE06 and in the assay on Streptococcus suis P1/7 were 17.3 ± 28% and 36.3 ± 11%, respectively.

In the case of `Cc1cc(C)n(-c2ccc(NC(=O)C3CCN(Cc4cnc(C)s4)CC3)cc2)n1`, the percent growth in the assay with Streptococcus suis HE06 stood at 95.3 ± 24%; with Streptococcus suis P1/7, 65.6 ± 19%.

As to `CC(C)n1nc(-c2cc3c(Cl)cccc3[nH]2)c2c(N)ncnc21`, the percent growth in the assay with Streptococcus suis HE06 is 112 ± 45%; in the assay on Streptococcus suis P1/7, 74.2 ± 5.9%.

`Cc1ccc(NC(=O)c2nc[nH]c2C(=O)Nc2nc3ccccc3[nH]2)c(C)c1`: the figures for the percent growth in the assay with Streptococcus suis HE06 and in the assay with Streptococcus suis P1/7 were 47.8 ± 38% and 1.93 ± 0.44%, respectively.

`COc1ccc(CCN2CCC(NCc3cccc(N(C)C)c3)CC2)cc1`: the percent growth in the assay with Streptococcus suis HE06 amounted to 98.6 ± 35%; in the assay on Streptococcus suis P1/7, 67.3 ± 22%.

With `c1ccc(-c2nc(NC3CCCCC3)cc(C3CC3)n2)nc1`, the percent growth in the assay on Streptococcus suis HE06 is 7.51 ± 12%; in the assay with Streptococcus suis P1/7, 0.494 ± 1.2%.

In the case of `O=C(COc1cccc(F)c1)Nc1nc(-c2ccccn2)cs1`, the percent growth is -0.0745 ± 0.086% in the assay on Streptococcus suis HE06 and 3.07 ± 5.3% in the assay on Streptococcus suis P1/7.

On to `NC(=O)c1cc(-c2ccsc2)ccc1OCCOc1ccccc1`, for which the results for the percent growth in the assay with Streptococcus suis HE06 and with Streptococcus suis P1/7 were 118 ± 40% and 120 ± 58%, respectively.

With `Cc1nc2ccccn2c1C(=O)NCc1ccc(Cl)cc1`, the percent growth was 78.1 ± 14% with Streptococcus suis HE06 and 133 ± 76% in the assay with Streptococcus suis P1/7.

For the compound `CCCCS(=O)(=O)Nc1ccc2cnn(C)c2c1`, the percent growth with Streptococcus suis HE06 amounted to 92.3 ± 11%; with Streptococcus suis P1/7, 73 ± 10%.

Consider `COc1ccc(-c2cc(NC(=O)c3ccc(F)cc3Cl)ccc2OC)cc1`, for which the percent growth was 89.4 ± 3.4% in the assay on Streptococcus suis HE06 and 96 ± 31% in the assay with Streptococcus suis P1/7.

For the compound `CC[C@@H]([C@H](C)O)n1ncn(-c2ccc(N3CCN(c4ccc(OC[C@@H]5CO[C@@](Cn6cncn6)(c6ccc(F)cc6F)C5)cc4)CC3)cc2)c1=O`, the percent growth in the assay with Streptococcus suis HE06 is 76.2 ± 4.8%; in the assay on Streptococcus suis P1/7, 77.5 ± 0.79%.

Take `O=C(C(Cc1c[nH]c2ccccc12)NS(=O)(=O)c1ccc(Cl)cc1)N1CCCCC1` (stereo not given): the percent growth in the assay on Streptococcus suis HE06 was 89.3 ± 4.7%; in the assay with Streptococcus suis P1/7, 120 ± 43%.

Turning to `CC(C)(C)OC(=O)N1CCC(Cn2nc(-c3cnc4ccccc4c3)c3c(N)ncnc32)CC1`, the percent growth with Streptococcus suis HE06 came to 88.2 ± 27%; with Streptococcus suis P1/7 it was 74.1 ± 6.8%.
